Assay results published in PubChem BioAssay.
“And” between values parts separate entries of the source, which are not always exact repeats. Identical values can stand only once. The source made the active and inactive calls.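 Rule for the calls, unless noted: active = z-score of at least 1.8 in each of two replicates, scored against plate mean and spread of sample wells; inactive = the rest.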

How the values were obtained:
[1] = sensitizers of A549 cells to miR-34 induction, primary screen, imaging, A549 dox-inducible miR-34, nuclei and caspase counts (AID 1347080;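 active = compounds whose cell count with miR-34 switched on is under 0.7 times the count with it off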; note: test concentration not given here); conditions: A549 miR-34 inducible, Hoechst nuclei count, 48 h
[2] = viability rescue of complex I mutant cybrids, primary screen, cell-based, galactose medium, ATP luminescence (AID 1645843); conditions: complex I mutant cybrid cells, 72 h, stronger effect = higher value;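 note: positive z means more ATP and so rescue of galactose-driven cybrid death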
[3] = stronger effect = lower value, cell number ratio, induced over uninduced
[4] = measured here: relative caspase fold change +Dox/-Dox
[5] = measured here: total cells with miR-34 induction, stronger effect = lower value
[6] = measured here: total cells without miR-34 induction

SMILES: COC1C=CO[C@@]2(C)Oc3c(C)c(O)c4c(O)c(c5c(nc6cc(C)ccn65)c4c3C2=O)NC(=O)C(C)=CC=CC(C)C(O)C(C)C(O)C(C)C(OC(C)=O)C1C (stereo not given in full)
- fold change [1, 3]: 0.986 (inactive)
- fold change [1, 4]: 1.96
- cell count [1, 5]: 9910
- cell count [1, 6]: 10000
- z-score [2]: 1.96 (active)

SMILES: CC(C)CC(NC(=O)C(COC(C)(C)C)NC(=O)C(Cc1ccc(O)cc1)NC(=O)C(CO)NC(=O)C(Cc1c[nH]c2ccccc12)NC(=O)C(Cc1cnc[nH]1)NC(=O)C1CCC(=O)N1)C(=O)NC(CCCN=C(N)N)C(=O)N1CCCC1C(=O)NNC(N)=O (stereo not given)
- fold change [1, 3]: 1.04 (inactive)
- fold change [1, 4]: 1.1
- cell count [1, 5]: 7490
- cell count [1, 6]: 7190
- z-score [2]: 0.385 (inactive)

SMILES: CC=CC(=O)N(CC)c1ccccc1C
- fold change [1, 3]: 0.962 (inactive)
- fold change [1, 4]: 1.8
- cell count [1, 5]: 9730
- cell count [1, 6]: 10100
- z-score [2]: 0.595 (inactive)

SMILES: CC(=O)[C@@]1(O)CCC2C3CC(C)C4=CC(=O)CC[C@]4(C)C3CC[C@@]21C (stereo not given in full)
- fold change [1, 3]: 0.817 (inactive)
- fold change [1, 4]: 0.742
- cell count [1, 5]: 7720
- cell count [1, 6]: 9450
- z-score [2]: -0.04 (inactive)

SMILES: CC(=O)O[C@]1(C(C)=O)CCC2C3C=C(C)C4=CC(=O)CC[C@]4(C)C3CC[C@@]21C (stereo not given in full)
- fold change [1, 3]: 0.943 (inactive)
- fold change [1, 4]: 1.2
- cell count [1, 5]: 6760
- cell count [1, 6]: 7170
- z-score [2]: -0.29 (inactive)

SMILES: O=C1NC(=O)c2c1c(-c1ccccc1)cc1[nH]c3ccc(O)cc3c21
- fold change [1, 3]: 0.992 (inactive) and 1.16 (inactive)
- fold change [1, 4]: 0.466 and 1.08
- cell count [1, 5]: 2060 and 2860
- cell count [1, 6]: 2080 and 2470
- z-score [2]: -1.27 (inactive) and -0.655 (inactive)

SMILES: COc1cc(CNC(=O)CCCCC=CC(C)C)ccc1O
- fold change [1, 3]: 0.954 (inactive)
- fold change [1, 4]: 2.14
- cell count [1, 5]: 9660
- cell count [1, 6]: 10100
- z-score [2]: 0.315 (inactive)

SMILES: COc1ccc2c3c1OC1CC(O)C=C[C@@]31CCN(C)C2 (stereo not given in full)
- fold change [1, 3]: 0.977 (inactive)
- fold change [1, 4]: 1.4
- cell count [1, 5]: 9660
- cell count [1, 6]: 9890
- z-score [2]: 0.92 (inactive)

SMILES: CC(=O)O[C@@]12COC1CC(O)[C@@]1(C)C(=O)C(O)C3=C(C)C(OC(=O)C(O)C(NC(=O)OC(C)(C)C)c4ccccc4)C[C@](O)(C(OC(=O)c4ccccc4)C21)C3(C)C (stereo not given in full)
- fold change [1, 3]: 1.14 (inactive)
- fold change [1, 4]: 1.25
- cell count [1, 5]: 3410
- cell count [1, 6]: 2990
- z-score [2]: -1.09 (inactive)

SMILES: CC(C)(C)NC(=O)C1CC2CCCCC2CN1CC(O)C(Cc1ccccc1)NC(=O)C(CC(N)=O)NC(=O)c1ccc2ccccc2n1 (stereo not given)
- fold change [1, 3]: 1.12 (inactive)
- fold change [1, 4]: 1.27
- cell count [1, 5]: 4860
- cell count [1, 6]: 4350
- z-score [2]: -1.52 (inactive)

SMILES: C=C1C(=CC=C2CCC[C@@]3(C)C2CCC3C(C)CCCC(C)(C)O)CC(O)CC1O (stereo not given in full)
- fold change [1, 3]: 0.912 (inactive)
- fold change [1, 4]: 1.66
- cell count [1, 5]: 9420
- cell count [1, 6]: 10300
- z-score [2]: -1.52 (inactive)

SMILES: CC=C1C2C=C(C)C[C@]1(N)c1ccc(=O)[nH]c1C2
- fold change [1, 3]: 0.883 (inactive)
- fold change [1, 4]: 1.22
- cell count [1, 5]: 10100
- cell count [1, 6]: 11400
- z-score [2]: 0.9 (inactive)

SMILES: C[C@]12C=CC(=O)C=C1CCC1C2C(O)C[C@@]2(C)C1CC[C@]2(O)C(=O)COC(=O)CCC(=O)O (stereo not given in full)
- fold change [1, 3]: 0.962 (inactive)
- fold change [1, 4]: 2.02
- cell count [1, 5]: 7550
- cell count [1, 6]: 7850
- z-score [2]: 1.77 (inactive)

SMILES: Nc1ncnc2c1ncn2C1OC(CO)CC1O (stereo not given)
- fold change [1, 3]: 0.896 (inactive)
- fold change [1, 4]: 2.91
- cell count [1, 5]: 8910
- cell count [1, 6]: 9950
- z-score [2]: -0.825 (inactive)

SMILES: COC(=O)C[C@](O)(CCCC(C)(C)O)C(=O)OC1C(OC)=C[C@]23CCCN2CCc2cc4c(cc2C13)OCO4 (stereo not given in full)
- fold change [1, 3]: 0.85 (inactive)
- fold change [1, 4]: 0.957
- cell count [1, 5]: 1590
- cell count [1, 6]: 1870
- z-score [2]: -1.86 (inactive)
